Screens from PubChem BioAssay.
A3G deaminase: APOBEC3G (human) deaminase inhibition; recombinant A3G, ssDNA deamination FAM/TAMRA fluorescence; inhibition, % at 20 µM; actives 0.28% (n = 330,000); AID 493012; Q9HC16;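 active = inhibition of at least 40% at 20 µM, with no more than 30% in the related APOBEC3A deaminase screen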
Target sequence (Q9HC16 whole entry, looked up): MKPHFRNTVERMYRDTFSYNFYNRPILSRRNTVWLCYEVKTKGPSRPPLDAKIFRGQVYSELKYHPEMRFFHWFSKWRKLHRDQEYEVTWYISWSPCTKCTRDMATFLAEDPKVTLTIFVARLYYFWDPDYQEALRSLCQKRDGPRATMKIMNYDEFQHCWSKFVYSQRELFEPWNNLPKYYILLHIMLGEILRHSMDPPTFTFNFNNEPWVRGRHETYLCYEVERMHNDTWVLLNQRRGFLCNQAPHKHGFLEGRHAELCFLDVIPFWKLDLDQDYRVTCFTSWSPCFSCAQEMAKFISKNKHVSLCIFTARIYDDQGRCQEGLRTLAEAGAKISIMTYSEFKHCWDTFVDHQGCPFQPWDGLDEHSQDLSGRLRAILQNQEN
ALR inh: inhibitors of human sulfhydryl oxidase ALR | P55789 | purified ALR, DTT oxidation, H2O2 HRP-luminol luminescence | inhibition, % (test concentration not listed) | actives 3.8% (n = 290,000);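 active = mean replicate inhibition above about 79%, with every replicate also reaching it, limit read from the data; inconclusive = only one of the two criteria met; inactive = mean below limit and not every replicate reaching it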
rCAG binder: r(CAG) repeat RNA binding. TO-PRO-1 dye displacement fluorescence. actives 1.3% (n = 370,000). inhibition, % at 3 µM. AID 651821;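 active = inhibition above the plate cutoff, the mean of all test compounds on that plate plus 3 SD, cut at about 35% in these data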;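 note: higher means more dye released from RNA so lower well fluorescence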
PHOSPHO1 inh: blocks human PHOSPHO1 phosphatase activity. inhibition, % at 13.3 µM. actives 1.1% (n = 290,000). recombinant PHOSPHO1, absorbance phosphatase assay. AID 1565; in the data active = inhibition above about 60%
APOBEC3A inh: blocks human APOBEC3A ssDNA deamination; recombinant A3A, FAM/TAMRA ssDNA deamination fluorescence; inhibition, % at 20 µM; actives 0.41% (n = 330,000); AID 493011;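 active = at least 40% inhibition at 20 µM here, with at most 30% in a related deaminase screen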
aDG glyco act: increases alpha dystroglycan glycosylation | Pro5-aDG cells, alpha-DG glycosylation AlphaScreen (IIH6); 0% Pro5, 100% B10-LARGE cell signal | actives 0.22% (n = 360,000) | AID 624168 | activation, % at 10 µM;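 active = activation of at least 8% versus controls, or a plate z-score of at least 8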;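 note: Pro5 are CHO cells carrying HIG-tagged alpha-DG that lacks glycosylation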
Each line names hits and unclear results; the compound was inactive in the other large screens. In the library only some 5.4% were active in any assay of this set; here they are far more common.

C=CCN1[C@H](C#N)[C@@H](c2ccccc2)[C@H]1CO	none (no result: A3G deaminase, ALR inh, PHOSPHO1 inh, APOBEC3A inh, aDG glyco act)
Cc1ccc(NC(=O)C2CCN(S(=O)(=O)c3ccc4c(c3)CC(C)N4C(=O)C3CCC3)CC2)nc1 (centres undefined)	PHOSPHO1 inh 75
CCOC(=O)C1(Cc2cccc(Cl)c2)CCCN(C(=O)c2ccc(C)nc2)C1 (centres undefined)	PHOSPHO1 inh 63
O=C(O)c1ccc(S(=O)(=O)Nc2cccc(CP(=O)(c3ccccc3)c3ccccc3)c2)cc1	none
O=C(CN1C(=O)S/C(=C\c2ccccc2)C1=O)NCCCn1ccnc1	none
O=C(O)C1CSC(c2ccco2)N1 (centres undefined)	none
CCOC(=O)CNC(=S)N(CCCN1CCCC1)Cc1cccs1	ALR inh 99.0
Fc1ccc(Br)cc1C1C=C(c2ccc(Br)s2)Nc2ncnn21 (centres undefined)	ALR inh 88.4 (no result: rCAG binder)
CC(=O)c1ccc(NC(=O)CCCN2C(=O)COc3ccc(C)cc32)cc1	PHOSPHO1 inh 70.0
Cn1c(=O)n(Cc2ccco2)c(=N)c2c3c(sc21)CCC3	ALR inh 76
NC(=O)c1c(N)[nH]c(C(=O)c2ccccc2)c1-c1ccc(Br)cc1	none (no result: A3G deaminase, ALR inh, PHOSPHO1 inh, APOBEC3A inh, aDG glyco act)
O=C(Nc1ccc(N2CCCCCC2)cc1)c1ccccc1Cl	none
Nc1ccn([C@@H]2O[C@H](C(=O)N[C@H](Cc3ccccc3)C(=O)N3CCN(CC(=O)N4CCCC4)CC3)[C@@H](O)[C@H]2O)c(=O)n1	none (no result: A3G deaminase, ALR inh, PHOSPHO1 inh, APOBEC3A inh, aDG glyco act)
C[C@H]1CN([C@@H](C)CO)C(=O)c2cc(-c3ccccc3F)cnc2O[C@@H]1CN(C)C(=O)NC1CCCCC1	none (no result: A3G deaminase, ALR inh, PHOSPHO1 inh, APOBEC3A inh)
CCN1C(=NCc2cc(OC)c(OC)c(OC)c2)N[C@@H](c2cccc(C(F)(F)F)c2)C(C(=O)OC)=C1C	none (no result: PHOSPHO1 inh)
COC(=O)[C@]12C[C@H](CC(=O)NCc3cccc(C(F)(F)F)c3)C(=O)N(Cc3ccc(Cl)cc3Cl)C1=C[C@H](C1CCCC1)O[C@@H]2C	none (no result: A3G deaminase, ALR inh, PHOSPHO1 inh, APOBEC3A inh, aDG glyco act)
Cc1ccc(NC(=O)CSc2nnc(-c3cccnc3)n2Cc2ccco2)cc1C	none (no result: A3G deaminase, ALR inh, PHOSPHO1 inh, APOBEC3A inh, aDG glyco act)
N#Cc1c(-c2ccccc2)nc(SCc2nc(N)nc(N3CCCCC3)n2)[nH]c1=O	ALR inh 97
Cn1cc(CCC(=O)N2CCCC(Nc3ccc(F)cc3)C2)cn1 (centres undefined)	ALR inh inconclusive
CCN(C(=O)COC(=O)/C=C/c1c(C)nn(-c2ccccc2)c1C)c1c(N)n(Cc2ccccc2)c(=O)[nH]c1=O	none (no result: A3G deaminase, ALR inh, PHOSPHO1 inh, APOBEC3A inh)
C/C=C(\C)C(=O)NCCN1C2=NC[C@@H](Cc3ccccc3)N2C[C@@H]1Cc1ccc(OC)cc1	none (no result: PHOSPHO1 inh)
COCCNc1nc(Nc2ccc(F)cc2)c2sccc2n1	none (no result: A3G deaminase, ALR inh, PHOSPHO1 inh, APOBEC3A inh)
O=C(Nc1ccccc1N1CCCC1)c1ccccc1Cl	ALR inh 99 (no result: PHOSPHO1 inh)
O=c1/c(=C/c2ccc(O)cc2)sc2n1CCCN=2	ALR inh 98
Cc1ccc(S(=O)(=O)N2CCCc3nc(C)c(C)cc32)cc1	none (no result: A3G deaminase, ALR inh, PHOSPHO1 inh, APOBEC3A inh, aDG glyco act)
Cc1c(C(=O)N(C)C)c2cc(Cl)ccc2n1O	ALR inh 98
CCOC(=O)CSC1=NC(=O)/C(=C/c2ccc(OC)cc2)S1	ALR inh 99 (no result: rCAG binder)
CC[C@H](C)[C@H](NC(=O)OCc1ccccc1)C(=O)OCC(=O)N1CCN(c2ccc(OC)cc2)CC1	none (no result: A3G deaminase, ALR inh, PHOSPHO1 inh, APOBEC3A inh)
O=C(Nc1cccc([N+](=O)[O-])c1)NC1CCCCN(Cc2ccc(Cl)cc2)C1=O (centres undefined)	none (no result: A3G deaminase, ALR inh, PHOSPHO1 inh, APOBEC3A inh, aDG glyco act)
CCN(CC)C(=O)C1=C(C)N(Cc2ccc(F)cc2)C(=O)C(CC(=O)NCc2ccco2)C1 (centres undefined)	none (no result: A3G deaminase, ALR inh, PHOSPHO1 inh, APOBEC3A inh)
O=[N+]([O-])c1ccc2nc(-c3ccc(Cl)cc3)n(OCc3ccccc3)c2c1	PHOSPHO1 inh 62
COC(=O)C1CN(CCO)CCS(=O)(=O)N1Cc1cn(Cc2cccc(Cl)c2)nn1 (centres undefined)	none (no result: A3G deaminase, ALR inh, PHOSPHO1 inh, APOBEC3A inh, aDG glyco act)
COc1ccc(/C=N/Nc2nc(N3CCCC3)nc(N3CCCC3)n2)cc1O	ALR inh 99
Cc1cccc(N2CCN(C(=O)c3ccc(NC(=O)C4CCCO4)cc3)CC2C)c1 (centres undefined)	ALR inh 99
O=C(O)c1ccc(CNS(=O)(=O)c2ccc3ccccc3c2)cc1	none
O=C(CSc1ccc(-c2ccco2)nn1)Nc1ccccc1	ALR inh 98.1
COc1ccc(NC(=O)COC(=O)c2ccc3ccccc3n2)cc1	none (no result: PHOSPHO1 inh)
O=S(=O)(Nc1ncnc2sc3c(c12)CCC3)c1cc(F)ccc1F	ALR inh 94
CCOc1ccccc1NC(=O)CCNC(=O)C1CCN(S(=O)(=O)c2ccccc2)CC1	none (no result: A3G deaminase, ALR inh, PHOSPHO1 inh, APOBEC3A inh)
Cc1ccc(-c2c(C(=O)O)c(C(=O)O)c3n2CSC3)cc1	ALR inh 93
